This note sets out measurements from PubChem BioAssay AID504942 (Broad Institute, 2011).

Potency and affinity values are given separately. Calls of active or inactive are those of the source. Entries that show only a call come without a potency. The rule behind the calls is not given here.

A short description of the experiment: HeLa cell cytotoxicity, dose response, cytotoxicity control, 48 h, plate reader, cherry-picks (AID 504942).

Regarding `N#CC1C(C#N)C2CCC1C1C2N1c1ccccc1` (stereo unspecified), the call was inactive.
